Screen size: about 310,000 compounds; about 14,000 (4.5%) showed an effect of 50% or more. Effects have a minus sign here. The list comes from a sample in which strong results are over-represented; it also holds similar structures and randomly drawn compounds.
The compounds below were run against human ether-à-go-go-related gene (hERG) potassium channel (human, UniProt Q12809) (assay: primary screen, population patch clamp on CHO cells stably expressing hERG; higher = less effect of the substance).
Sequence of human ether-à-go-go-related gene (hERG) potassium channel (Q12809 whole entry, looked up): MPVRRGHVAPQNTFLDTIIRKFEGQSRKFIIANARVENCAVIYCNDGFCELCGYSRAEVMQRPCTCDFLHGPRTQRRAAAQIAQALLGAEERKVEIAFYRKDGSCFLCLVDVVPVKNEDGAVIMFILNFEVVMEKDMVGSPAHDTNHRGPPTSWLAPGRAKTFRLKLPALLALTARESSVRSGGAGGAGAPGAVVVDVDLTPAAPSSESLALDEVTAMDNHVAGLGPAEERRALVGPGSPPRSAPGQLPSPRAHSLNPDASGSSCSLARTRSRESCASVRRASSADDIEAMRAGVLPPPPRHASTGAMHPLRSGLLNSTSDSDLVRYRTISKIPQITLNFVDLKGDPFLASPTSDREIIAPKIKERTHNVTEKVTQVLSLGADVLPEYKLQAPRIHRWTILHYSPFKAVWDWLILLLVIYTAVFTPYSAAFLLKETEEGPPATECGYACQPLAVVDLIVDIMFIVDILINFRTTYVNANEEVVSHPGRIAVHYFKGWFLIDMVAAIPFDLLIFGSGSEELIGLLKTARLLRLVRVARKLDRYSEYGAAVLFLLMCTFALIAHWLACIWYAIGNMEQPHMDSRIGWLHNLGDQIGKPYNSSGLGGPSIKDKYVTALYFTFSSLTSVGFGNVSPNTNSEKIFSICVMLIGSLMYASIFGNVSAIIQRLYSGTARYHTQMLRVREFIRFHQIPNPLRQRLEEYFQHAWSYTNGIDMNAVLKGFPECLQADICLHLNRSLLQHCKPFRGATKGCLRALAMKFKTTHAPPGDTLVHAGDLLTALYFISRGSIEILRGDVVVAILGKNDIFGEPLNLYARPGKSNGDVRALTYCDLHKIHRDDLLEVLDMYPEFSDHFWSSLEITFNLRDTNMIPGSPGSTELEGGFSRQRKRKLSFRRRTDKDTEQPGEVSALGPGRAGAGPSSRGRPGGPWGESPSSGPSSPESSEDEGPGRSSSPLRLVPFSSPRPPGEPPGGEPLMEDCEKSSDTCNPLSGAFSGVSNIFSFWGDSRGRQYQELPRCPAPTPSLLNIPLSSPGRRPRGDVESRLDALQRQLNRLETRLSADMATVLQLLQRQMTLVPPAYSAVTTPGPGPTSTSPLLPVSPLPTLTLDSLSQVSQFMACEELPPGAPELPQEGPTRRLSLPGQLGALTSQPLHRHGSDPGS
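Also: peak tail current of the secondary pulse compared with the same well before compound.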

| Compound | hERG current change (%, negative = inhibition) at 10uM |
| --- | --- |
| Fc1ccc(-n2cc(CNCCc3ccncc3)c(-c3ccccc3Cl)n2)cc1 | -75.2% |
| COc1ccc(N(CC(=O)NCc2ccc(Cl)cc2)S(=O)(=O)c2c(C)n[nH]c2C)cc1 | -57.4% |
| CN(CCOc1ccc(Cl)cc1)CC(=O)Nc1ccc(OC(F)F)cc1 | -71.4% |
| COc1ccc(NC(=O)C2CCCN(S(=O)(=O)c3ccc4c(c3)CC(C)N4C(C)=O)C2)cc1 (stereo not drawn) | 24.3% |
| Cc1c(O)ccc2c(=O)c(-c3nncn3-c3ccccc3)coc12 | 21.2% |
| COCCn1c(C)nnc1SCC(=O)NNC(=O)c1ccc(Cl)cc1 | 16.4% |
| CCn1ccnc1[C@@H]1C[C@H]2CN(c3ccccc3OC)C(=O)[C@]23CCCN13 | 19.8% |
| Cc1ccccc1-n1c(SCC(=O)N(C)C2CCS(=O)(=O)C2)nc2ccccc2c1=O (stereo not drawn) | 11.6% |
| CCCCN(CC)Cc1ccc(CNC(=O)Nc2ccc(F)cc2)o1 | -32.1% |
| Cc1cc(N2CCN(C)CC2)nc2ccc(NC(=O)CCC(=O)NCc3ccco3)cc12 | 7.05% |
| O=C1/C(=C\c2ccc([N+](=O)[O-])cc2)CCc2ccccc21 | -6.6% |
| Cc1c(NS(=O)(=O)c2ccc(NC3CCCC3)c([N+](=O)[O-])c2)c(=O)n(-c2ccccc2)n1C | -19.7% |
| CNC(=O)COc1ccc2oc3c(c2c1)CCCC3 | 9.14% |
| Cc1nc(Nc2nc3ccccc3o2)nc(C)c1C | 10.3% |
| Cc1nn(C)c(C)c1S(=O)(=O)N(CC(=O)NCc1ccco1)c1ccc(C(C)C)cc1 | 16.6% |
| CC(O)CNCCNCc1c(OCc2ccccc2)ccc2ccccc12.Cl (stereo not drawn) | -34.6% |
| CC(c1nc2ccccc2n1Cc1ccccc1)N1CCCCC1 (stereo not drawn) | -65% |
| COc1ccc(F)cc1C(=O)C1CCCN(Cc2ccc(O)cc2)C1 (stereo not drawn) | -52% |
| CCN(CC(=O)NCc1ccc(Cl)cc1)C(=O)c1cc(OC)cc(OC)c1 | -48.4% |
| CCC(C)[C@H](NC(=O)[C@@H]1Cc2ccccc2CN1)C(=O)NCc1ccc(OC)cc1 (stereo partly drawn) | -32.7% |

| Compound | hERG current change (%, negative = inhibition) at 10uM |
| --- | --- |
| COc1ccc(/C(C)=N/NC(=O)CCC(=O)Nc2ccc(Cl)cc2Cl)c(OC)c1 | -3.74% |
| COC(=O)c1ccc(COC(=O)C(CCSC)NC(=O)COc2ccccc2)cc1 (stereo not drawn) | -9.2% |
| Cc1[nH]n2c(=O)cc(C(C)C)nc2c1-c1ccccc1 | -12.1% |
| Nc1nnn(CC(=O)N/N=C/c2cccc(Cl)c2)n1 | 4.76% |
| CC1CCCN(S(=O)(=O)c2csc(C(N)=O)c2)C1 (stereo not drawn) | 15.2% |
| Cc1ccccc1C1c2[nH]c3ccccc3c2CCN1C(=O)c1ccc(=O)n(C)n1 (stereo not drawn) | -10.6% |
| Cc1nc(N2CCN(c3ccccn3)CC2)c2c(C)c(C(=O)Nc3ccc(F)cc3)sc2n1 | -76.4% |
| COc1ccc(N2CCN(C(=O)CSc3nnnn3C3CC3)CC2)cc1 | -13.6% |
| N#CCC(=O)N/N=C/c1ccc(N2N=C(c3ccccc3)CC2c2ccccc2)cc1 (stereo not drawn) | 25% |
| COC(=O)c1[nH]c2ccccc2c1NC(=O)CN1CCN(C(=O)c2ccco2)CC1 | -32.8% |
| COc1ccc(OC)c(NC(=O)CCCN2C(=O)C3C4C=CC(C4)C3C2=O)c1 (stereo not drawn) | -3.43% |
| Cc1cc(N2CCOCC2)n2nc(-c3cccc(F)c3)cc2n1 | 0.119% |
| COc1ccc(-n2cc(CNC3CCOCC3)c(-c3cccc(F)c3)n2)cc1 | -48.2% |
| O=C(N/N=C(\c1ccccc1)c1cccnc1)c1cc(O)ccc1O | 16.4% |
| CCN(CC)CCCN(C(=O)c1ccc(Br)cc1)c1nc(-c2ccc(OC)cc2)cs1.Cl | -73.2% |
| CC(C)(C)S(=O)(=O)/C(C#N)=N/Nc1ccc(C#N)cc1 | 22.1% |
| COc1cccc(NC(=O)C(Sc2nc3ccccc3c(=O)n2CC(C)C)c2ccccc2)c1 (stereo not drawn) | 11.8% |
| Cc1cc(N2CCN(Cc3cn(C)nc3-c3ccccc3F)CC2)cc(C)n1 | -35% |
| O=C1CN(C(=O)COC(=O)CNC(=O)c2ccc(Cl)cc2)c2ccccc2N1 | -6.75% |
| CC(C)(C)NC(=O)C(c1ccncc1)N(CC1CCCO1)C(=O)Cn1nnc(-c2ccc(F)cc2)n1 (stereo not drawn) | -3.33% |

| Compound | hERG current change (%, negative = inhibition) at 10uM |
| --- | --- |
| O=C(Cn1ncc2c3ccccc3n(Cc3ccc(F)cc3)c2c1=O)N1CCC2(CC1)OCCO2 | -67.2% |
| Cc1cc(C)c(NC(=S)NCC2CCN(C(C)c3ccccc3)C2)c(C)c1 (stereo not drawn) | -22.4% |
| CCOC(=O)c1ccc(NC(=O)CSc2nc(=O)n3cccc(C)c3n2)cc1 | -21.9% |
| Cc1ccc2nc(N3CCC(C(=O)O)CC3)nc(-c3ccccc3)c2c1 | -1.95% |
| COc1cc(NC(=O)C2CCN(c3cnccn3)CC2)cc(OC)c1OC | 19.5% |
| CC1(C)Cc2c(cnn2-c2ccc(F)cc2)C(NC(=O)Cn2cncn2)C1 (stereo not drawn) | 7.61% |
| CCOc1ccc(-c2nc(N)ncc2Oc2ccc(OC)cc2)c(O)c1 | -2.1% |
| COc1ccc(Cl)cc1C(=O)Nc1ccc(CN2CCCCC2)cc1 | -52% |
| CCOC(=O)N1CCN(C(=O)/C(=C/c2ccc(Cl)cc2)NC(=O)c2ccccc2)CC1 | -74.7% |
| CCOc1ccc(C2=Nn3c(nnc3-c3ccc(OC)cc3)SC2)cc1 | -16% |
| C=CCN(CC=C)CCCOc1ccc(C)cc1OC.O=C(O)C(=O)O | -45.1% |
| O=C(c1ccco1)N1CCN(C(=O)c2ccc(COc3ccc(F)cc3)o2)CC1 | -62.6% |
| O=C(c1cc(S(=O)(=O)N2CCOCC2)ccc1Cl)N1CCC(Cc2ccccc2)CC1 | -15.9% |
| CCOC(=O)c1c(CN(CC)CC)oc2cc(Br)c(O)cc12 | -79.8% |
| COc1ccc2sc(N(CCCN(C)C)C(=O)c3ccc(S(=O)(=O)N4CCCc5ccccc54)cc3)nc2c1.Cl | -14.4% |
| NS(=O)(=O)c1ccc(NC(=O)c2cc(-c3cc(Cl)ccc3O)n[nH]2)cc1 | 15.7% |
| Cc1ccc(CN2CC(C(=O)N3CC(C)CC(C)C3)CC2=O)cc1 (stereo not drawn) | -6.13% |
| O=C(Nc1cccc(O)c1)C1CCCN1C(=O)OCc1ccccc1 (stereo not drawn) | -7.35% |
| N#C/C(N)=C(/C#N)N=Cc1cccc(Cl)c1 | 4.99% |
| O=C(CN1CCN(S(=O)(=O)c2ccc(F)cc2)CC1)Nc1ccccc1F | -56.1% |

— PMC4336329 (PLoS ONE, 2015)
